# PubChem BioAssay (Tox21)
# Inconclusive results are not listed. Values without a mark were called inactive. Calls come from the whole dose curve; as a rule, active = well fitted cell-killing curve with a large enough effect in the repeat runs (not every such curve was filed as active); inconclusive = weak or mixed curves, or effect the other way; inactive = no such curve, though single readings can be large or run the other way.
# Assay: qHTS assay to identify small molecule antagonists of the farnesoid-X-receptor (FXR) signaling pathway - cell viability counter screen (AID 743221); note: nearly all actives have a fitted effect of over 50% in size
# Conditions: FXR-bla HEK293T viability, CellTiter-Glo luminescence, 16 h; series mostly up to 62.6 µM; activity change, negative = cytotoxicity: at the top concentration
# Source text: National Center for Advancing Translational Sciences [NCATS]
# NIH Chemical Genomics Center [NCGC]
# U.S. Environmental Protection Agency [EPA]
# National Institutes of Environmental Health Sciences [NIEHS]
# National Toxicology Program [NTP]
# U.S. Food and Drug Administration [FDA]
# The farnesoid-X-receptor (FXR), a nuclear hormone receptor, is highly expressed in liver, intestine, kidney and adrenal cortex. Natural ligands of FXR are the bile acids (Cholic acid, Chenodeoxy cholic acid etc). FXR is an important regulator of diverse metabolic pathways, including the bile acid homeostasis, lipid and glucose metabolisms. FXR regulates the expression of target genes by binding either as a monomer or as a heterodimer with the retinoid X receptor (RXR). Numerous studies have reported that FXR exerts protective function during cholestasis, diabetes, liver regeneration, and cancer. To identify compounds that inhibit FXR signaling, GeneBLAzer FXR-UAS-bla HEK 293T cell line (Invitrogen, Carlsbad, CA) containing a beta-lactamase reporter gene under the control of a UAS response element was used to screen the Tox21 10K compound library. The cytotoxicity of the Tox21 compound library against the FXR-bla cell line was tested in parallel by measuring the cell viability using CellTiter-Glo assay in the same wells.
# Tox21 Assay Protocol Summary:
# FXR-bla cells were dispensed at 5000 cells/5uL/well in 1536-well black wall/clear bottom plates using a Multidrop Combi (Thermo Fisher Scientific, Waltham, MA) dispenser. After the assay plates were incubated at 37 C and 5% CO2 for 5 h, 23 nL of compounds dissolved in DMSO, positive controls or DMSO only was transferred to the assay plate by a Pintool station (Kalypsys, San Diego, CA), followed by addition of 1 uL Chenodeoxycholic acid (50 uM, final concentration in the wells). The assay plates were incubated at 37C for 16 h. After 1 uL of LiveBLAzerTM B/G FRET substrate was added using a Bioraptr Flying Reagent Dispenser (FRD) workstation (Beckman Coulter, Indianapolis, IN), the plates were incubated at room temperature for 2 h, and fluorescence intensity was measured by an Envision plate reader (PerkinElmer, Shelton, CT). For cell viability readout that measures cytotoxicity, 4uL/well of CellTiter-Glo reagent was added into the assay plates using a Bioraptr FRD. After 30 min incubation at room temperature, the luminescence intensity in the plates was measured using a ViewLux plate reader (PerkinElmer).
# % is set by controls: 0 for no effect and ±100 for the full control effect.
row,Structure (SMILES),"activity change, negative = cytotoxicity"
1,COC(=O)c1cc(Cl)ccc1[N+](=O)[O-],-7.29%
2,C1CCN(CN2CCCCC2)CC1,4.56%
3,O=C(c1ccc(Cl)cc1)c1ccc(Cl)cc1,0.331%
4,SCCOCCOCCS,6.92%
5,Cc1ccccc1CCO,-0.0453%
6,O=C(C1CCCCC1)N1CC(=O)N2CCCc3ccccc3C2C1 (stereo not given),9.55%
7,CC(O)CN (stereo not given),-2.84%
8,N#Cc1ccc(CC(=O)c2cccc(C(F)(F)F)c2)cc1,4%
9,CC(=O)Nc1ccn(C2COC(COC(=O)c3ccccc3)O2)c(=O)n1 (stereo not given),-4.57%
10,CC(=O)Oc1cccc2c1C(=O)c1c(OC(C)=O)cc(C(=O)O)cc1C2=O,-14.9%
11,[O-][n+]1ccc(Cl)cc1,3.01% [at 81.1 µM]
12,NC(=O)c1ccccc1C(N)=O,-13.4% [at 81.1 µM]
13,CC(C)(O)C(=O)O,-7.9%
14,CC(C)NC(=O)c1ccccc1N,-0.43%
15,COc1cc(C)c(Cc2cnc(N)nc2N)cc1OC,3.22%
16,CCC(CC)C(=O)O,19.1%
17,O=C(O)c1ccccc1-n1cc(C(=O)O)c(=O)c2cc(Nc3c(F)cc(F)cc3Cl)c(Cl)cc21,8.44%
18,O=C(OC1C[C@H]2CC[C@@H](C1)[N+]21CCCC1)C(O)(c1ccccc1)c1ccccc1 (stereo not given in full),4.94%
19,CCCc1ccc(OC)cc1,-0.147% [at 81.1 µM]
20,Clc1nc2ccccc2nc1Cl,4.43% [at 81.1 µM]

row,Structure (SMILES),"activity change, negative = cytotoxicity"
1,CCCCCCCCCCCCCCCCN,-5.91%
2,Cc1ccc2c(Cl)cc(Cl)c(O)c2n1,17.7%
3,CC(C)Oc1ccccc1O,3.05%
4,Cc1nc(C)c(C)nc1C,7.26%
5,CCOCCn1c(N2CCCN(C)CC2)nc2ccccc21,-8.02%
6,CCCCCCCCCCCCN1CCOCC1,-0.328%
7,O=[N+]([O-])c1ccccc1CCO,1.34% [at 81.1 µM]
8,C/C(=C\C(C)CC(C)CC(C)C)C1CC(=O)OC1=O (stereo not given),2.06%
9,Cc1ccc2ccccc2c1[N+](=O)[O-],-0.64%
10,C=CC(C)CCC=C(C)C (stereo not given),3.62%
11,CCCCCCCCOCCCN,-14.5%
12,Nc1ccc(F)cc1F,3.32% [at 81.1 µM]
13,CCC(C(=O)O)c1ccc(N2Cc3ccccc3C2=O)cc1 (stereo not given),-0.299%
14,C=CC(C)(O)CC/C=C(/C)CCC=C(C)C (stereo not given),1.19%
15,Sc1nc(S)nc(S)n1,2.63%
16,COc1cccc([C@H](O)C2CCN(CCc3ccc(F)cc3)CC2)c1OC,-5.55%
17,O=C(O)c1cc(C(=O)O)c(C(=O)O)cc1C(=O)O,17%
18,Cc1cc(C)c(C)c(O)c1,-5.21%
19,CCCCOc1ccc(N)cc1,8.58%
20,O=C(O)CCc1nc2ccccc2[nH]1,7.85%
